In article PMC4336329 (PLoS ONE, 2015):
The campaign covered roughly 310,000 compounds. About 2,200 (0.71%) showed an effect of 50% or more. Effects have a minus sign here. The sample as a whole holds a higher share of strong results than the screen did.

These compounds were tested against human ether-à-go-go-related gene (hERG) potassium channel (human, UniProt Q12809) (assay: primary screen, population patch clamp on CHO cells stably expressing hERG; higher = less effect of the substance).
human ether-à-go-go-related gene (hERG) potassium channel, sequence (Q12809 whole entry, looked up): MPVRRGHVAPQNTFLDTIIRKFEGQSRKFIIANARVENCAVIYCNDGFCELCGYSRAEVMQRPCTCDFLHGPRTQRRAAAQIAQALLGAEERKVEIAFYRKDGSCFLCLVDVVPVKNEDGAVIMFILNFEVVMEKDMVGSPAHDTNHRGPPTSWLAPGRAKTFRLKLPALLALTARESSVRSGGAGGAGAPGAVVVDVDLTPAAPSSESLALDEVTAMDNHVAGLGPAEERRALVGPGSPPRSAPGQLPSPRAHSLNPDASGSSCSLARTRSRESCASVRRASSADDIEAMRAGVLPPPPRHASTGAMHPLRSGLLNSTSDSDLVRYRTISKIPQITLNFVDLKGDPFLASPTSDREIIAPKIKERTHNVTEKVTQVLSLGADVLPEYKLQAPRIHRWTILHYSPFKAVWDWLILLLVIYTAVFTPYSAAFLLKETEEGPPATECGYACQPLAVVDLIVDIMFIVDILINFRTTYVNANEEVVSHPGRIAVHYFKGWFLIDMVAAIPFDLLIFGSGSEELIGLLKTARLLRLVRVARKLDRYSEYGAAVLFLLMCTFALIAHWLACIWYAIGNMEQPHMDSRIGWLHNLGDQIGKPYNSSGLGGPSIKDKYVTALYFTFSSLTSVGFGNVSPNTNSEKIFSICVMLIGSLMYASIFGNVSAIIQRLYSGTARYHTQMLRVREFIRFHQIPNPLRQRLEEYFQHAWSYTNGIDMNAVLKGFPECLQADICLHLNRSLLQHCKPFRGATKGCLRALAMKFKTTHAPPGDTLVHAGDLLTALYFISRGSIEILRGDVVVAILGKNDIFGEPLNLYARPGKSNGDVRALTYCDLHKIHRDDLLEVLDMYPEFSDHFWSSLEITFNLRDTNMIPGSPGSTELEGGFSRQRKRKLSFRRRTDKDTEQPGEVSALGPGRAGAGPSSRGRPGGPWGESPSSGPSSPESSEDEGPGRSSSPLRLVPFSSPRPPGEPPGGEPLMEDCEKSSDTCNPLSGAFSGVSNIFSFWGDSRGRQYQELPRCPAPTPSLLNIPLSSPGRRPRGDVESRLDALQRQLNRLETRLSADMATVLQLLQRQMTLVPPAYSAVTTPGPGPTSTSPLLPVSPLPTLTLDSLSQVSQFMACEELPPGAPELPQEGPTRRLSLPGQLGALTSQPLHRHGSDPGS

| Structure (SMILES) | hERG current change (%, negative = inhibition) at 1uM [%] |
| --- | --- |
| CS(=O)(=O)Nc1ccc(C(=O)NCc2ccco2)cc1 | 16.3 |
| Cc1cccc(NC(=O)CCN2CCN(C)CC2)c1.Cl | 14.1 |
| CCc1ccc(-c2cc(C)no2)cc1S(=O)(=O)N1CCN(C(=O)c2ccco2)CC1 | -4.73 |
| CCN1CCN(c2cc(C)c3cc(NC(=S)N(C)Cc4ccccc4)ccc3n2)CC1 | -56.7 |
| N#Cc1c(N)n(CCc2ccc(F)cc2)c2nc3ccccc3nc12 | 19.9 |
| O=C(Nc1ccccc1)N1CCn2c(nc3ccccc32)C1 | -6.18 |
| COc1cc(O)c(C(CCN2CCCC(C)C2)c2ccc(N(C)C)cc2)c(OC)c1 (stereo not drawn) | -9.72 |
| COc1ccccc1C1c2ccc3ccccc3c2Oc2ncn(CCN(C)C)c(=N)c21 (stereo not drawn) | -7 |
| O=C(c1ccc2c(c1)OCCO2)C1CCN(C(=O)c2ccc(F)cc2)CC1 | 4.28 |
| COc1ccc(N2CCC(CNC(=S)Nc3cccc(OC)c3)C2)cc1 (stereo not drawn) | 8.46 |
| CCOCCCn1c(=N)c(C(=O)NCCN2CCOCC2)cc2c(=O)n3cccc(C)c3nc21 | -17 |
| CC1C(=O)CC(c2ccccc2)NC1c1ccccc1 (stereo not drawn) | 3.38 |
| CCn1cc(Br)c(C(=O)N(C)Cc2ccccc2)n1 | 11.4 |
| O=C(Nc1cccc(F)c1)NC1CC2CCCC(C1)N2C1CC1 (stereo not drawn) | 4.85 |
| Cn1c(C(=O)NC2CCCCC2)cc2c(=O)n3ccccc3nc21 | 13.4 |
| OCCN(Cc1nc(-c2ccc3c(c2)OCO3)no1)Cc1cccs1 | 7.42 |
| C=Cc1ccc(COC(=O)c2cn(CC)c3nc(C)ccc3c2=O)cc1 | -21 |
| Cc1csc(NC(=O)CSc2nnc(C)n2Cc2ccco2)n1 | 7.95 |
| C=CCn1c(SCC(=O)N(CC)C2CCS(=O)(=O)C2)nc2cc(C(=O)O)ccc2c1=O (stereo not drawn) | 16.4 |
| Clc1ccc(C2=C3CCCCn4c(-c5ccccc5)c[n+](c43)C2)cc1.[Br-] | -83.1 |
| COc1ccc(NC2CCCN(C(=O)CSc3ccccc3)C2)cc1 (stereo not drawn) | 8.31 |

| Structure (SMILES) | hERG current change (%, negative = inhibition) at 1uM [%] |
| --- | --- |
| O=C(CCc1nc2cccnc2n1Cc1ccccc1)NCCc1ccc(Cl)cc1 | -65.2 |
| CC(C)(C)C(=O)N1CCN(c2ccnc3cc(Cl)ccc23)CC1 | -55.8 |
| COCCn1cc(C(=O)NCc2ccco2)c2c3ccccc3n(C)c2c1=O | 5.73 |
| Cn1c(=O)cc(OCCCC(=O)Nc2ccc3c(c2)OCCO3)c2ccccc21 | 17.2 |
| CC1CCCCC1NC(=O)CN1C(=O)CSc2cc(S(=O)(=O)N3CCCCCC3)ccc21 (stereo not drawn) | 7.3 |
| O=C(c1ccc(Cl)cc1)C1CCCN(Cc2ccc3nonc3c2)C1 (stereo not drawn) | 0.831 |
| CC1CCCCN1C(=O)c1ccc(COc2ccc([N+](=O)[O-])cc2)o1 (stereo not drawn) | -18.9 |
| CC1CCCN(CC(O)COc2ccc(Cl)cc2)C1.Cl (stereo not drawn) | -32.2 |
| COc1ccccc1C(=O)Nc1ccnn1C1CCN(CCCC2CCCC2)CC1 | -93.2 |
| Cc1cc(-c2ccccc2)nc2cc(C(=O)N(Cc3ccccc3)Cc3ccccc3)nn12 | -3.92 |
| CCOC(=O)CC1C(=O)NCCN1S(=O)(=O)c1ccc(Br)cc1 (stereo not drawn) | 6.26 |
| CCN(CC)c1ccc(C(=O)c2ccccc2C(=O)O)c(O)c1 | 11.7 |
| Cc1nc2ccccc2c(=O)n1NC(=O)Cc1ccc(Br)cc1 | 5.31 |
| Cc1c(C(=O)N2CCN(C(=O)c3ccco3)CC2)sc2nc(-c3ccc(F)cc3)cn12 | -56.7 |
| O=C(COc1ccc2ccc(=O)oc2c1)Nc1nccs1 | 2.46 |
| Cc1cccc(NC(=O)CN2CCN(C(=O)C3CCC3)CC2)c1C | -7.56 |
| O=C1CCCc2oc3c(cc(NS(=O)(=O)c4ccc5c6c(cccc46)C(=O)N5)c4ccccc43)c21 | -6.54 |
| CCN1CCN(c2nc(-c3ccncc3)nc3ccccc23)CC1 | -75.6 |
| Cc1ccc(C(=O)N/C(=C\c2ccc(Cl)cc2)C(=O)NCCN2CCOCC2)cc1 | -70.6 |
| COc1cc(C(=O)NC2CCN(Cc3nnnn3Cc3ccc(F)cc3)CC2)cc(OC)c1OC | 3.89 |
| Cc1ccc(CNC(=O)c2nn(C)c(C)c2[N+](=O)[O-])cc1 | 5.74 |
